± gives the standard deviation.
What follows are sequences tested on MILI (PIWIL2) piRISC loaded with L1MC piRNA (26 nt) (assay: pre-steady-state target cleavage rate (min^-1); guide: L1MC piRNA 5'p-UAACUAAAUACUAUGCAAGCUGUAGG; MIWI and MILI are mouse PIWI proteins and EfPiwi is from a freshwater sponge; tags in brackets are library labels; higher = faster piRNA-guided slicing of the target). Conditions: auxiliary factor: 500 nM mouse GTSF1.
In short: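 The pre-steady-state cleavage rate was obtained by Cleave-'n-Seq with a burst-and-steady-state fit. A transcribed, DNA-blocked target RNA library (0.1 nM) was mixed with 1 nM active affinity-purified piRISC carrying one synthetic guide, with or without 500 nM GTSF1 partner protein, in HEPES–potassium acetate buffer at 33 °C for 0–8 or 0–960 min. Uncleaved targets were sequenced and normalised to depth and to weakly complementary targets, with three trials pooled and k3 capped at 0.0001 min^-1.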

| Sequence | pre-steady-state target cleavage rate |
| --- | --- |
| UCCUGGUAGAGGUUGCAUAGUAUUUAGUUA | 0.185 ± 0.024 |
| UCCUGGAACAGCUUGCAAGUAUUUAGUUA | 0.141 ± 0.013 |
| UCCUGGAACAGCUUGCAUAGUAUUUAGUUC [g2:g23:cont:t1C] | 0.191 ± 0.024 |
| UCCUGCUACAGCAUUGCAUAGUAUUUAGUUA | 0.286 ± 0.02 |
| UCCUGCUACGGCUUGCAUAGUAUUUAGUUA | 0.276 ± 0.021 |
| UCCUGGAUCAGUCUUGCAUAGUAUUUAGUUA | 0.212 ± 0.016 |
| UCCUGCUACACCUUGCAUUGUAUUUAGUUA | 0.151 ± 0.014 |
| UCCUGGAUGUGGUUGCAUAGUAUAUAGUUA | 0.158 ± 0.023 |
| UCCUGGAUCAGCUUGCAUAGUAUUUAGUAUA | 0.233 ± 0.021 |
| UCCUGCAACAGCUUGCAUAGUAUUUAGUAA | 0.333 ± 0.031 |
| UCCUGCUUCACCUUGCAUAGUAUUUAGUUA | 0.228 ± 0.027 |
| UCCUGGAAGAGCUUGGAUAGUAUUUAGUUA | 0.178 ± 0.0086 |
| UCCUCCUACACCUUGCUUAGUAUUUAGUUA | 0.193 ± 0.022 |
| UCCUGGUACAGCUUGCAUAGUAUUUAUGUUA | 0.147 ± 0.036 |
| UCCUCCUACACCUUGCAAAGUAUUUAGUUA | 0.118 ± 0.015 |
| UCCUGCUACAGGUUGCAAAGUAUUUAGUUA | 0.143 ± 0.013 |
| UCCUGCUACAGCUUGCUUAGUUUUUAGUUA | 0.0712 ± 0.011 |
| UCCUGGAUCAGGUUGCAUAGUAUUUAGUUA | 0.182 ± 0.02 |
| UCCUGGAUGUGGCUUGCAUAGUAUUUAGUUA | 0.163 ± 0.017 |
| UCCUGGAUCAGCUUGCAAAGUAUUUAGAUA | 0.126 ± 0.018 |

| Sequence | pre-steady-state target cleavage rate |
| --- | --- |
| UCCUGGUACAGCUUACAUAGUAUUUAGUUA | 0.213 ± 0.02 |
| UCCUGGAUGUCCCUUGCAUAGUAUUUAGUUA | 0.116 ± 0.021 |
| UCCUGCUACAGGUAGCAUAGUAUUUAGUUA | 0.367 ± 0.031 |
| UCCUCCUACAGCUUGCAUAGUAUUUAGUUUA | 0.333 ± 0.019 |
| UCCUGGAUCAGGUUGCAAAGUAUUUAGUUA | 0.121 ± 0.011 |
| UCCUGGAACAGCGUGCAUAGUAUUUAGUUA | 0.282 ± 0.017 |
| UCCUGGAUGUGCUUGCAAAGUAUUUAGUUA | 0.0492 ± 0.011 |
| UCCUGGAUCAGCUUGGAAAGUAUUUAGUUA | 0.0767 ± 0.01 |
| UCCUCCUUGUGCUUGCAUAGUAUUUAGUAA | 0.147 ± 0.021 |
| UCCUGCUACAGCAUGCAUAGUAUUUAGUUA | 0.353 ± 0.022 |
| UCCUCCUACAGCUUGCUUAGUAUUUUGUUA | 0.133 ± 0.016 |
| UCCUGGUACAGGAAGCAUAGUAUUUAGUUA | 0.223 ± 0.025 |
| UCCUGGAUCUGCUUGCAUAGUAUUAAGUUA | 0.204 ± 0.019 |
| UCCUCCUACAGCUUGCAUAGUAUUUACUUA | 0.206 ± 0.039 |
| UCCUGGUCCAGCUUGCAUAGUAUUUAGUUA | 0.232 ± 0.02 |
| UCCUGGAUCAGCAUGCAUAGUAUUAAGUUA | 0.24 ± 0.012 |
| UCCUGGAUCUCCUUGCAUAGUAUUUAGUUA | 0.226 ± 0.014 |
| UCCUGGAUCAGCUACCAUAGUAUUUAGUUA | 0.145 ± 0.014 |
| UCCUCCUAGAGCUUGGAUAGUAUUUAGUUA | 0.217 ± 0.013 |
| UCCUGGAUGAGCUUUGCAUAGUAUUUAGUUA | 0.181 ± 0.013 |

Same assay, conditions: auxiliary factor: none (no GTSF1)

| Sequence | pre-steady-state target cleavage rate |
| --- | --- |
| UCCUGGUAGAGGUUGCAUAGUAUUUAGUUA | 0.0103 ± 0.0031 |
| UCCUGGAACAGCUUGCAAGUAUUUAGUUA | 0.00614 ± 0.0021 |
| UCCUGGAACAGCUUGCAUAGUAUUUAGUUC [g2:g23:cont:t1C] | 0.00602 ± 0.0018 |
| UCCUGCUACAGCAUUGCAUAGUAUUUAGUUA | 0.0108 ± 0.0036 |
| UCCUGCUACGGCUUGCAUAGUAUUUAGUUA | 0.00977 ± 0.0025 |
| UCCUGGAUCAGUCUUGCAUAGUAUUUAGUUA | 0.0108 ± 0.0023 |
| UCCUGCUACACCUUGCAUUGUAUUUAGUUA | 0.0123 ± 0.004 |
| UCCUGGAUGUGGUUGCAUAGUAUAUAGUUA | 0.00921 ± 0.0037 |
| UCCUGGAUCAGCUUGCAUAGUAUUUAGUAUA | 0.00809 ± 0.0032 |
| UCCUGCAACAGCUUGCAUAGUAUUUAGUAA | 0.00819 ± 0.0029 |
| UCCUGCUUCACCUUGCAUAGUAUUUAGUUA | 0.00696 ± 0.0025 |
| UCCUGGAAGAGCUUGGAUAGUAUUUAGUUA | 0.00531 ± 0.0023 |
| UCCUCCUACACCUUGCUUAGUAUUUAGUUA | 0.00665 ± 0.0019 |
| UCCUGGUACAGCUUGCAUAGUAUUUAUGUUA | 0.0114 ± 0.0044 |
| UCCUCCUACACCUUGCAAAGUAUUUAGUUA | 0.00739 ± 0.0022 |
| UCCUGCUACAGGUUGCAAAGUAUUUAGUUA | 0.00965 ± 0.0025 |
| UCCUGCUACAGCUUGCUUAGUUUUUAGUUA | 0.00366 ± 0.0015 |
| UCCUGGAUCAGGUUGCAUAGUAUUUAGUUA | 0.00807 ± 0.0024 |
| UCCUGGAUGUGGCUUGCAUAGUAUUUAGUUA | 0.0089 ± 0.0042 |
| UCCUGGAUCAGCUUGCAAAGUAUUUAGAUA | 0.00353 ± 0.0024 |

| Sequence | pre-steady-state target cleavage rate |
| --- | --- |
| UCCUGGUACAGCUUACAUAGUAUUUAGUUA | 0.00894 ± 0.0027 |
| UCCUGGAUGUCCCUUGCAUAGUAUUUAGUUA | 0.00815 ± 0.0024 |
| UCCUGCUACAGGUAGCAUAGUAUUUAGUUA | 0.00651 ± 0.0037 |
| UCCUCCUACAGCUUGCAUAGUAUUUAGUUUA | 0.0143 ± 0.0034 |
| UCCUGGAUCAGGUUGCAAAGUAUUUAGUUA | 0.00902 ± 0.0027 |
| UCCUGGAACAGCGUGCAUAGUAUUUAGUUA | 0.00797 ± 0.0029 |
| UCCUGGAUGUGCUUGCAAAGUAUUUAGUUA | 0.00756 ± 0.0024 |
| UCCUGGAUCAGCUUGGAAAGUAUUUAGUUA | 0.00552 ± 0.0021 |
| UCCUCCUUGUGCUUGCAUAGUAUUUAGUAA | 0.0033 ± 0.0024 |
| UCCUGCUACAGCAUGCAUAGUAUUUAGUUA | 0.00853 ± 0.003 |
| UCCUCCUACAGCUUGCUUAGUAUUUUGUUA | 0.0026 ± 0.0026 |
| UCCUGGUACAGGAAGCAUAGUAUUUAGUUA | 0.00538 ± 0.0026 |
| UCCUGGAUCUGCUUGCAUAGUAUUAAGUUA | 0.00478 ± 0.0026 |
| UCCUCCUACAGCUUGCAUAGUAUUUACUUA | 0.00429 ± 0.0025 |
| UCCUGGUCCAGCUUGCAUAGUAUUUAGUUA | 0.0129 ± 0.0037 |
| UCCUGGAUCAGCAUGCAUAGUAUUAAGUUA | 0.00634 ± 0.0023 |
| UCCUGGAUCUCCUUGCAUAGUAUUUAGUUA | 0.00588 ± 0.0018 |
| UCCUGGAUCAGCUACCAUAGUAUUUAGUUA | 0.00343 ± 0.0016 |
| UCCUCCUAGAGCUUGGAUAGUAUUUAGUUA | 0.00594 ± 0.0019 |
| UCCUGGAUGAGCUUUGCAUAGUAUUUAGUUA | 0.0103 ± 0.0021 |

From the supplement of paper PMC10338343
